Source: PubChem BioAssay (NCI)
The panel holds about 79,000 compounds, 15% with a hit somewhere; the sample as a whole holds those more often. The source made the active and inactive calls. Cut-off read from the data, not from the text of the source: active = growth inhibition above about 70%; inactive = the rest.

Assays:
[1] = NCI Yeast Anticancer Drug Screen. Data for the rad52 strain (AID 147);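 note: 0% = growth of vehicle-treated control cultures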; settings: S. cerevisiae rad52 mutant growth inhibition, stronger effect = higher value
In short: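 Yeast strain carrying a DNA damage repair alteration was exposed to test compounds. Growth inhibition was measured relative to vehicle-treated controls.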

[2] = NCI Yeast Anticancer Drug Screen. Data for the wt1 strain (AID 149);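 note: 0% = growth of vehicle-treated wt1 cultures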; settings: S. cerevisiae wt1 strain (SPY 50644) growth inhibition, stronger effect = higher value
In short: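 Measured: growth of wt1 yeast under compound versus vehicle treatment, reported as inhibition.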

[3] = NCI Yeast Anticancer Drug Screen. Data for the rad50EPP+ strain (AID 151);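 note: 0% = growth of vehicle-treated control cultures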; settings: S. cerevisiae rad50 mutant strain, stronger effect = higher value
In short: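 Yeast strain carrying rad50 alteration (rad50EPP+) exposed to compounds; growth inhibition measured relative to vehicle-treated controls.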

[4] = NCI Yeast Anticancer Drug Screen. Data for the mgt1 strain (AID 153); settings: S. cerevisiae mgt1 mutant growth inhibition, stronger effect = higher value
In short: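 Yeast mgt1 strain (DNA repair/cell-cycle alteration panel) exposed to compounds; growth inhibition measured relative to vehicle-treated controls.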

[5] = NCI Yeast Anticancer Drug Screen. Data for the rad50 strain (AID 155);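 note: 0% = growth of vehicle-only cultures of the same strain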; settings: S. cerevisiae rad50 strain growth inhibition, stronger effect = higher value
In short: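 Growth of the mutant yeast was measured after compound exposure and referenced to vehicle-treated cultures.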

[6] = NCI Yeast Anticancer Drug Screen. Data for the mec2-1 strain (AID 157); settings: S. cerevisiae mec2-1 strain, stronger effect = higher value
In short: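 mec2-1 yeast strain, carrying an alteration in DNA damage repair or cell cycle control, was exposed to compounds; growth inhibition was measured relative to vehicle-treated controls.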

[7] = NCI Yeast Anticancer Drug Screen. Data for the rad14 strain (AID 159);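 note: 0% = growth of vehicle-treated control cultures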; settings: S. cerevisiae rad14 strain growth inhibition, stronger effect = higher value
In short: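 Here, inhibition of yeast growth was measured after compound exposure, using a strain with a genetic defect in DNA damage repair and vehicle-treated cultures as the reference.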

[8] = NCI Yeast Anticancer Drug Screen. Data for the sgs1 mgt1 strain (AID 161);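 note: 0% = growth of cultures given vehicle only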; settings: S. cerevisiae sgs1 mgt1 strain, stronger effect = higher value
In short: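 Compounds are added to genetically altered yeast, and growth is compared with cultures given vehicle alone to give percent inhibition.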

[9] = NCI Yeast Anticancer Drug Screen. Data for the CLN2oe strain (AID 163);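 note: 0% = growth of vehicle-only control cultures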; settings: S. cerevisiae CLN2oe strain, stronger effect = higher value
In short: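 Yeast cells carrying a defined cell-cycle control alteration were exposed to test compounds. Growth inhibition was scored against vehicle-treated control cultures.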

[10] = NCI Yeast Anticancer Drug Screen. Data for the cln2 rad14 strain (AID 165);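 note: 0% = growth equal to vehicle treated cultures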; settings: S. cerevisiae cln2 rad14 strain, stronger effect = higher value
In short: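 Yeast carrying cln2 and rad14 alterations (cell cycle control and DNA damage repair) were exposed to compounds. Growth inhibition was measured against vehicle-treated controls.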

[11] = NCI Yeast Anticancer Drug Screen. Data for the bub3 strain (AID 167); settings: S. cerevisiae bub3 mutant strain, stronger effect = higher value
In short: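 Whole-cell yeast assay. The mutant strain was incubated with compounds, and growth inhibition was determined by comparison with vehicle-treated cells.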

[12] = NCI Yeast Anticancer Drug Screen. Data for the wt2 strain (AID 169);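 note: 0% = growth of vehicle-treated yeast cultures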; settings: S. cerevisiae wt2 strain growth inhibition, stronger effect = higher value
In short: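 Yeast cells were exposed to test compounds, and growth inhibition was measured relative to vehicle-treated controls.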

[13] = NCI Yeast Anticancer Drug Screen. Data for the mlh1 strain (AID 171);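 note: 0% = growth of vehicle-treated control cultures of the same strain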; settings: S. cerevisiae mlh1 strain growth inhibition, stronger effect = higher value
In short: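 Yeast carrying a defined genetic alteration in DNA damage repair or cell cycle control were exposed to test compounds. Growth inhibition was measured relative to vehicle-treated controls.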

[14] = NCI Yeast Anticancer Drug Screen. Data for the sgs1 strain (AID 173);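 note: 0% = growth of vehicle-only control cultures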; settings: S. cerevisiae sgs1 mutant, stronger effect = higher value
In short: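 Yeast mutant strains carrying defined defects in DNA damage repair or cell cycle control were exposed to test compounds. Growth inhibition was scored against vehicle-treated controls.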

[15] = NCI Yeast Anticancer Drug Screen. Data for the mlh1 rad18 strain (AID 175); settings: S. cerevisiae mlh1 rad18 strain growth inhibition, stronger effect = higher value
In short: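 Growth inhibition of the yeast strain was measured after compound exposure and expressed relative to vehicle-treated controls. The strain carries defined defects in DNA damage repair.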

[16] = at 5.0 µM (retest, dose inferred, filed as 0.5)
[17] = at 50.0 µM (retest, dose inferred, filed as 5.0)

Measured: growth inhibition

NNc1ccccc1-c1nc2ccccc2[nH]1
active: [5]; at 50.0 µM 75.9% | [11]; at 50.0 µM 76.9% | [15]; at 50.0 µM 91%
inactive: [1]; at 1.2 µM 1% | [1]; at 3.7 µM 7% | [1]; at 11.0 µM 9% | [1]; at 33.0 µM 17% | [1]; at 100.0 µM 60% | [2]; at 1.2 µM -4% | [2]; at 3.7 µM -3% | [2]; at 11.0 µM -5% | [2]; at 33.0 µM -4% | [2]; at 100.0 µM 25% | [3]; at 1.2 µM 2% | [3]; at 3.7 µM 6% | [3]; at 11.0 µM 12% | [3]; at 33.0 µM 24% | [3]; at 100.0 µM 59% | [4]; at 1.2 µM -3% | [4]; at 3.7 µM -2% | [4]; at 11.0 µM 0% | [4]; at 33.0 µM -1% | [4]; at 100.0 µM 48% | [5]; at 1.2 µM -1% | [5]; at 3.7 µM 5% | [5]; [16] -144% | [5]; at 11.0 µM 6% | [5]; at 33.0 µM 26% | [5]; [17] 53% | [5]; at 100.0 µM 60% | [6]; at 1.2 µM 3% | [6]; at 3.7 µM 3% | [6]; [16] -50% | [6]; at 11.0 µM 2% | [6]; at 33.0 µM 1% | [6]; [17] -40% | [6]; at 50.0 µM 48.4% | [6]; at 100.0 µM 20% | [7]; at 1.2 µM -2% | [7]; at 3.7 µM -5% | [7]; at 11.0 µM -1% | [7]; at 33.0 µM 0% | [7]; at 100.0 µM 49% | [8]; [16] -61% | [8]; [17] 27% | [8]; at 50.0 µM 11.7% | [9]; at 1.2 µM -2% | [9]; at 3.7 µM -1% | [9]; at 11.0 µM -3% | [9]; at 33.0 µM -9% | [9]; at 100.0 µM 35% | [10]; [16] -63% | [10]; [17] -73% | [10]; at 50.0 µM 32.1% | [11]; at 1.2 µM -6% | [11]; at 3.7 µM -4% | [11]; [16] -65% | [11]; at 11.0 µM -3% | [11]; at 33.0 µM -3% | [11]; [17] -30% | [11]; at 100.0 µM 30% | [12]; at 1.2 µM 1% | [12]; at 3.7 µM 0% | [12]; at 11.0 µM -1% | [12]; at 33.0 µM -1% | [12]; at 100.0 µM 47% | [13]; at 1.2 µM 6% | [13]; at 3.7 µM -3% | [13]; at 11.0 µM -3% | [13]; at 33.0 µM -3% | [13]; at 100.0 µM 47% | [14]; at 1.2 µM 0% | [14]; at 3.7 µM 1% | [14]; at 11.0 µM 0% | [14]; at 33.0 µM -1% | [14]; at 100.0 µM 47% | [15]; [16] -114% | [15]; [17] -3%

CC(=O)N1C=Cc2c(c(C)c3c([nH]c4ccccc43)c2C)C1
inactive: [1]; at 1.2 µM 25% | [2]; at 1.2 µM -7% | [2]; at 3.7 µM 28% | [3]; at 1.2 µM 28% | [4]; at 1.2 µM 29% | [4]; at 3.7 µM 64% | [5]; at 1.2 µM 67% | [6]; at 1.2 µM -5% | [6]; at 3.7 µM 33% | [6]; [16] 12% | [7]; at 1.2 µM 7% | [7]; at 3.7 µM 32% | [8]; [16] 16% | [9]; at 1.2 µM 31% | [9]; at 3.7 µM 52% | [10]; [16] 24% | [11]; at 1.2 µM 16% | [11]; at 3.7 µM 52% | [11]; [16] 14% | [12]; at 1.2 µM 10% | [12]; at 3.7 µM 36% | [13]; at 1.2 µM 31% | [14]; at 1.2 µM -7% | [14]; at 3.7 µM 32% | [15]; [16] 44%
active: [1]; at 3.7 µM 88% | [1]; at 11.0 µM 95% | [1]; at 33.0 µM 96% | [1]; at 100.0 µM 97% | [2]; at 11.0 µM 82% | [2]; at 33.0 µM 90% | [2]; at 100.0 µM 92% | [3]; at 3.7 µM 74% | [3]; at 11.0 µM 94% | [3]; at 33.0 µM 97% | [3]; at 100.0 µM 96% | [4]; at 11.0 µM 91% | [4]; at 33.0 µM 96% | [4]; at 100.0 µM 95% | [5]; at 3.7 µM 91% | [5]; [16] 82% | [5]; at 11.0 µM 95% | [5]; at 33.0 µM 96% | [5]; [17] 91% | [5]; at 50.0 µM 87.2% | [5]; at 100.0 µM 95% | [6]; at 11.0 µM 81% | [6]; at 33.0 µM 91% | [6]; [17] 84% | [6]; at 50.0 µM 87.3% | [6]; at 100.0 µM 93% | [7]; at 11.0 µM 79% | [7]; at 33.0 µM 90% | [7]; at 100.0 µM 94% | [8]; [17] 91% | [8]; at 50.0 µM 88% | [9]; at 11.0 µM 91% | [9]; at 33.0 µM 95% | [9]; at 100.0 µM 95% | [10]; [17] 86% | [10]; at 50.0 µM 79.8% | [11]; at 11.0 µM 90% | [11]; at 33.0 µM 95% | [11]; [17] 86% | [11]; at 50.0 µM 85.3% | [11]; at 100.0 µM 96% | [12]; at 11.0 µM 81% | [12]; at 33.0 µM 90% | [12]; at 100.0 µM 92% | [13]; at 3.7 µM 71% | [13]; at 11.0 µM 90% | [13]; at 33.0 µM 96% | [13]; at 100.0 µM 95% | [14]; at 11.0 µM 86% | [14]; at 33.0 µM 95% | [14]; at 100.0 µM 95% | [15]; [17] 95% | [15]; at 50.0 µM 88.8%
